Results published in article PMC7862700, “An all-to-all approach to the identification of sequence-specific readers for epigenetic DNA modifications on cytosine”.

Each sequence was assayed against T1, ERG (Homo sapiens, UniProt P11308 1-479) (assay: DAPPL (digital affinity profiling via proximity ligation, sequencing); 10 mM Tris-HCl pH 7.5, 50 mM NaCl, 1 mM DTT, 4% glycerol, room temperature, 30 min; GST-TFs on glutathione beads, 16-mer random dsDNA library, 0.1% formaldehyde crosslink after washing; high values mean tight binding). Conditions: protein: recombinant; tags: N-terminal GST; dsDNA, one strand shown.
T1 sequence: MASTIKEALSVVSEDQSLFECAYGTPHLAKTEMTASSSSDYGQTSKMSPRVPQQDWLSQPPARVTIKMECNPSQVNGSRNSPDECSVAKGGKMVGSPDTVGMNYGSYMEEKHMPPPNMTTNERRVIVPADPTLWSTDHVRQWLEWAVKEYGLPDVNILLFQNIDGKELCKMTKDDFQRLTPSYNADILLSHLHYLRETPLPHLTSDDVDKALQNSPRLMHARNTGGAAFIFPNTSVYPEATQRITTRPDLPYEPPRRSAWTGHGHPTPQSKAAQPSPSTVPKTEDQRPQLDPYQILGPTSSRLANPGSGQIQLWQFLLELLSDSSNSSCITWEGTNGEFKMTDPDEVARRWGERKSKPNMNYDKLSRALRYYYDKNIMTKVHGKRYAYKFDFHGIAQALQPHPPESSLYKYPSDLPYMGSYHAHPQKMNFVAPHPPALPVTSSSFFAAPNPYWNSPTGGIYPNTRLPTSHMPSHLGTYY
Outline: (§1)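 A tag-only sample was pooled with DNA-barcoded human transcription factors that had been expressed in yeast as GST fusions and captured on glutathione beads. The pools were incubated for 30 min at room temperature with 200 nmole of a random double-stranded 16-mer DNA library in Tris/NaCl/DTT/glycerol buffer, then washed, crosslinked with 0.1% formaldehyde, proximity-ligated (BsaI/T4 ligase, 1 h, 37 °C), PCR-amplified and sequenced on an Illumina NextSeq500. Binding signal is each hexamer's read frequency for a factor divided by its frequency for the tag-only sample.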
In the case of ACATAC, the binding signal was 1.19 fold enrichment (6-mer frequency, TF over GST control).
GACATC was tested, and the binding signal was 1.27 fold enrichment (6-mer frequency, TF over GST control).
In the case of ATCAAT, the binding signal was 1.04 fold enrichment (6-mer frequency, TF over GST control).
For GTCTTA, the binding signal was 1.06 fold enrichment (6-mer frequency, TF over GST control).
AGCGAC was tested, and the binding signal was 1.23 fold enrichment (6-mer frequency, TF over GST control).
In the case of TGAAAC, the binding signal was 1.16 fold enrichment (6-mer frequency, TF over GST control).
For AACCGG, the binding signal was 1.73 fold enrichment (6-mer frequency, TF over GST control).
In the case of CGACTA, the binding signal was 1.28 fold enrichment (6-mer frequency, TF over GST control).
CGATAT was tested, and the binding signal was 1.03 fold enrichment (6-mer frequency, TF over GST control).
TGTTTA was tested, and the binding signal was 1.17 fold enrichment (6-mer frequency, TF over GST control).
TGCCTT was tested, and the binding signal was 1.35 fold enrichment (6-mer frequency, TF over GST control).
With TAAGCT the binding signal was 1.18 fold enrichment (6-mer frequency, TF over GST control).
GATAAT was tested, and the binding signal was 1.03 fold enrichment (6-mer frequency, TF over GST control).
With TCGTTC the binding signal was 1.27 fold enrichment (6-mer frequency, TF over GST control).
With ATTGCT the binding signal was 1.25 fold enrichment (6-mer frequency, TF over GST control).
TCATCA was tested, and the binding signal was 1.13 fold enrichment (6-mer frequency, TF over GST control).
For TGTCTC, the binding signal was 1.23 fold enrichment (6-mer frequency, TF over GST control).
For GTACAT, the binding signal was 1.35 fold enrichment (6-mer frequency, TF over GST control).
CCACTG was tested, and the binding signal was 1.23 fold enrichment (6-mer frequency, TF over GST control).
For CTGGGT, the binding signal was 1.12 fold enrichment (6-mer frequency, TF over GST control).
In the case of CCCACT, the binding signal was 1.35 fold enrichment (6-mer frequency, TF over GST control).
With TCTCAA the binding signal was 1.28 fold enrichment (6-mer frequency, TF over GST control).
For GCTCAT, the binding signal was 1.32 fold enrichment (6-mer frequency, TF over GST control).
In the case of TGCCAT, the binding signal was 1.21 fold enrichment (6-mer frequency, TF over GST control).
For ATTAAC, the binding signal was 1.21 fold enrichment (6-mer frequency, TF over GST control).
For CGTAAC, the binding signal was 1.07 fold enrichment (6-mer frequency, TF over GST control).
ACGGAA was tested, and the binding signal was 1.93 fold enrichment (6-mer frequency, TF over GST control).
AGCCTA was tested, and the binding signal was 1.08 fold enrichment (6-mer frequency, TF over GST control).
CACTGT was tested, and the binding signal was 1.14 fold enrichment (6-mer frequency, TF over GST control).
With TCCATC the binding signal was 1.17 fold enrichment (6-mer frequency, TF over GST control).
For TTGCTC, the binding signal was 1.26 fold enrichment (6-mer frequency, TF over GST control).
In the case of TTAGAA, the binding signal was 1.05 fold enrichment (6-mer frequency, TF over GST control).
With CACATC the binding signal was 1.64 fold enrichment (6-mer frequency, TF over GST control).
In the case of TCTACA, the binding signal was 1.23 fold enrichment (6-mer frequency, TF over GST control).
With ACTACA the binding signal was 1.16 fold enrichment (6-mer frequency, TF over GST control).
In the case of ATGGGC, the binding signal was 1.26 fold enrichment (6-mer frequency, TF over GST control).
In the case of TGAACC, the binding signal was 1.1 fold enrichment (6-mer frequency, TF over GST control).
CCATTC was tested, and the binding signal was 1.2 fold enrichment (6-mer frequency, TF over GST control).
With TTAGGT the binding signal was 1.08 fold enrichment (6-mer frequency, TF over GST control).

Each sequence was assayed against ELF1 (Homo sapiens, UniProt P32519 1-619) in the same assay as above. Conditions: protein: recombinant; tags: N-terminal GST; dsDNA, one strand shown.
Sequence of ELF1 (P32519 whole entry): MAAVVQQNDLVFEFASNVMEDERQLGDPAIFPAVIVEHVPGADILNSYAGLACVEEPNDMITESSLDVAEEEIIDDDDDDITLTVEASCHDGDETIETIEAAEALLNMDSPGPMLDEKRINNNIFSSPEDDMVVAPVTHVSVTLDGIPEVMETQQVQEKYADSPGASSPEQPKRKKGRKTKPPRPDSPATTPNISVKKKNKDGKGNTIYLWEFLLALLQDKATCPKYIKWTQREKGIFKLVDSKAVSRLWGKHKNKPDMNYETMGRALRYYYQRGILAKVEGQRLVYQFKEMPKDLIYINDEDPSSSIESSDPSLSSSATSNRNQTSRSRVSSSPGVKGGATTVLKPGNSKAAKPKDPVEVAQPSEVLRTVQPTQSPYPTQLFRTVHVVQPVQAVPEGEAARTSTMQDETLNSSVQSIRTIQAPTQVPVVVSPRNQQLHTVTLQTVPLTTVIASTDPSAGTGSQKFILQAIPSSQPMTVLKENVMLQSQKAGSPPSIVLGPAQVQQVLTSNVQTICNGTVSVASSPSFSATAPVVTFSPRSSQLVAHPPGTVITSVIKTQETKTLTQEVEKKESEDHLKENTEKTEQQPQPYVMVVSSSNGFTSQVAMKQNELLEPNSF
Outline: as §1
ACATAC was tested, and the binding signal was 1.17 fold enrichment (6-mer frequency, TF over GST control).
In the case of GACATC, the binding signal was 1.21 fold enrichment (6-mer frequency, TF over GST control).
ATCAAT was tested, and the binding signal was 1.15 fold enrichment (6-mer frequency, TF over GST control).
With GTCTTA the binding signal was 1.11 fold enrichment (6-mer frequency, TF over GST control).
For AGCGAC, the binding signal was 1.17 fold enrichment (6-mer frequency, TF over GST control).
TGAAAC was tested, and the binding signal was 1.4 fold enrichment (6-mer frequency, TF over GST control).
In the case of AACCGG, the binding signal was 1.46 fold enrichment (6-mer frequency, TF over GST control).
In the case of CGACTA, the binding signal was 1.31 fold enrichment (6-mer frequency, TF over GST control).
In the case of CGATAT, the binding signal was 1.12 fold enrichment (6-mer frequency, TF over GST control).
For TGTTTA, the binding signal was 1.13 fold enrichment (6-mer frequency, TF over GST control).
With TGCCTT the binding signal was 1.33 fold enrichment (6-mer frequency, TF over GST control).
In the case of TAAGCT, the binding signal was 1.15 fold enrichment (6-mer frequency, TF over GST control).
With GATAAT the binding signal was 1.02 fold enrichment (6-mer frequency, TF over GST control).
In the case of TCGTTC, the binding signal was 1.15 fold enrichment (6-mer frequency, TF over GST control).
For ATTGCT, the binding signal was 1.24 fold enrichment (6-mer frequency, TF over GST control).
In the case of TCATCA, the binding signal was 1.14 fold enrichment (6-mer frequency, TF over GST control).
For TGTCTC, the binding signal was 1.2 fold enrichment (6-mer frequency, TF over GST control).
In the case of GTACAT, the binding signal was 1.36 fold enrichment (6-mer frequency, TF over GST control).
For CCACTG, the binding signal was 1.28 fold enrichment (6-mer frequency, TF over GST control).
In the case of CTGGGT, the binding signal was 1.17 fold enrichment (6-mer frequency, TF over GST control).
CCCACT was tested, and the binding signal was 1.38 fold enrichment (6-mer frequency, TF over GST control).
For TCTCAA, the binding signal was 1.26 fold enrichment (6-mer frequency, TF over GST control).
In the case of GCTCAT, the binding signal was 1.36 fold enrichment (6-mer frequency, TF over GST control).
With TGCCAT the binding signal was 1.1 fold enrichment (6-mer frequency, TF over GST control).
With ATTAAC the binding signal was 1.32 fold enrichment (6-mer frequency, TF over GST control).
For CGTAAC, the binding signal was 1.11 fold enrichment (6-mer frequency, TF over GST control).
In the case of ACGGAA, the binding signal was 1.62 fold enrichment (6-mer frequency, TF over GST control).
For AGCCTA, the binding signal was 1.1 fold enrichment (6-mer frequency, TF over GST control).
In the case of CACTGT, the binding signal was 1.16 fold enrichment (6-mer frequency, TF over GST control).
TCCATC was tested, and the binding signal was 1.29 fold enrichment (6-mer frequency, TF over GST control).
With TTGCTC the binding signal was 1.28 fold enrichment (6-mer frequency, TF over GST control).
In the case of TTAGAA, the binding signal was 1.14 fold enrichment (6-mer frequency, TF over GST control).
CACATC was tested, and the binding signal was 1.4 fold enrichment (6-mer frequency, TF over GST control).
TCTACA was tested, and the binding signal was 1.28 fold enrichment (6-mer frequency, TF over GST control).
In the case of ACTACA, the binding signal was 1.19 fold enrichment (6-mer frequency, TF over GST control).
ATGGGC was tested, and the binding signal was 1.27 fold enrichment (6-mer frequency, TF over GST control).
In the case of TGAACC, the binding signal was 1.15 fold enrichment (6-mer frequency, TF over GST control).
For CCATTC, the binding signal was 1.17 fold enrichment (6-mer frequency, TF over GST control).
For TTAGGT, the binding signal was 1.03 fold enrichment (6-mer frequency, TF over GST control).

These sequences were tested against T2, EHF (Homo sapiens, UniProt Q9NZC4 1-300) in the same assay as above. Conditions: protein: recombinant; tags: N-terminal GST; dsDNA, one strand shown.
T2 sequence: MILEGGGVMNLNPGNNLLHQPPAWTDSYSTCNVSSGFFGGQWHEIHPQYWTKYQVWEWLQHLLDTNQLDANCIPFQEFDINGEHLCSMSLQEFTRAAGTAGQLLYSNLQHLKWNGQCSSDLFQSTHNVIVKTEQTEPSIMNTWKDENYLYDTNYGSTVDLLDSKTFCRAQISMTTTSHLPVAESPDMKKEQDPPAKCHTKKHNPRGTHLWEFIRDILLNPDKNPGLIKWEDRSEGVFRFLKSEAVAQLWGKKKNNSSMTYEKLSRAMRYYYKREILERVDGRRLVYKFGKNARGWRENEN
Outline: as §1
In the case of ACATAC, the binding signal was 1.14 fold enrichment (6-mer frequency, TF over GST control).
With GACATC the binding signal was 1.35 fold enrichment (6-mer frequency, TF over GST control).
In the case of ATCAAT, the binding signal was 1.02 fold enrichment (6-mer frequency, TF over GST control).
For GTCTTA, the binding signal was 1.08 fold enrichment (6-mer frequency, TF over GST control).
In the case of AGCGAC, the binding signal was 1.23 fold enrichment (6-mer frequency, TF over GST control).
With TGAAAC the binding signal was 1.28 fold enrichment (6-mer frequency, TF over GST control).
For AACCGG, the binding signal was 1.5 fold enrichment (6-mer frequency, TF over GST control).
In the case of CGACTA, the binding signal was 1.31 fold enrichment (6-mer frequency, TF over GST control).
In the case of CGATAT, the binding signal was 1.1 fold enrichment (6-mer frequency, TF over GST control).
TGTTTA was tested, and the binding signal was 1.19 fold enrichment (6-mer frequency, TF over GST control).
TGCCTT was tested, and the binding signal was 1.3 fold enrichment (6-mer frequency, TF over GST control).
In the case of TAAGCT, the binding signal was 1.2 fold enrichment (6-mer frequency, TF over GST control).
For GATAAT, the binding signal was 1.09 fold enrichment (6-mer frequency, TF over GST control).
With TCGTTC the binding signal was 1.23 fold enrichment (6-mer frequency, TF over GST control).
With ATTGCT the binding signal was 1.31 fold enrichment (6-mer frequency, TF over GST control).
TCATCA was tested, and the binding signal was 1.09 fold enrichment (6-mer frequency, TF over GST control).
With TGTCTC the binding signal was 1.22 fold enrichment (6-mer frequency, TF over GST control).
With GTACAT the binding signal was 1.26 fold enrichment (6-mer frequency, TF over GST control).
For CCACTG, the binding signal was 1.19 fold enrichment (6-mer frequency, TF over GST control).
With CTGGGT the binding signal was 1.12 fold enrichment (6-mer frequency, TF over GST control).
For CCCACT, the binding signal was 1.46 fold enrichment (6-mer frequency, TF over GST control).
With TCTCAA the binding signal was 1.19 fold enrichment (6-mer frequency, TF over GST control).
For GCTCAT, the binding signal was 1.26 fold enrichment (6-mer frequency, TF over GST control).
TGCCAT was tested, and the binding signal was 1.21 fold enrichment (6-mer frequency, TF over GST control).
With ATTAAC the binding signal was 1.16 fold enrichment (6-mer frequency, TF over GST control).
For CGTAAC, the binding signal was 1.16 fold enrichment (6-mer frequency, TF over GST control).
In the case of ACGGAA, the binding signal was 2 fold enrichment (6-mer frequency, TF over GST control).
In the case of AGCCTA, the binding signal was 1.04 fold enrichment (6-mer frequency, TF over GST control).
CACTGT was tested, and the binding signal was 1.19 fold enrichment (6-mer frequency, TF over GST control).
With TCCATC the binding signal was 1.2 fold enrichment (6-mer frequency, TF over GST control).
In the case of TTGCTC, the binding signal was 1.3 fold enrichment (6-mer frequency, TF over GST control).
In the case of TTAGAA, the binding signal was 1.14 fold enrichment (6-mer frequency, TF over GST control).
For CACATC, the binding signal was 1.5 fold enrichment (6-mer frequency, TF over GST control).
TCTACA was tested, and the binding signal was 1.25 fold enrichment (6-mer frequency, TF over GST control).
In the case of ACTACA, the binding signal was 1.15 fold enrichment (6-mer frequency, TF over GST control).
ATGGGC was tested, and the binding signal was 1.32 fold enrichment (6-mer frequency, TF over GST control).
For TGAACC, the binding signal was 1.16 fold enrichment (6-mer frequency, TF over GST control).
In the case of CCATTC, the binding signal was 1.07 fold enrichment (6-mer frequency, TF over GST control).
In the case of TTAGGT, the binding signal was 1.1 fold enrichment (6-mer frequency, TF over GST control).
